Screening results: PubChem BioAssay, National Center for Advancing Translational Sciences (NCATS)
Sfp PPTase inh: inhibitors of Bacillus subtilis Sfp phosphopantetheinyl transferase; Q9F4F7; Biochemical Sfp PPTase activity, qHTS; Potency, µM, for the others: largest response in the series, negative = inhibition, usual class: inhibitors; 3.5% of 310,000 active; AID 1490;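 note: the enzyme is Sfp with the accession as filed and its product quenches rhodamine fluorescence; potency is the fitted concentration of half-maximal effect; 0% = enzyme reaction without inhibitor and -100% = no enzyme wells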
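Compounds were incubated with enzyme (final 15 nM) for 15 min at room temperature before substrate addition started the reaction. Fluorescence at 525 nm excitation, 598 nm emission was recorded immediately and after 30 minutes.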
VDR inhibitor: blocks the human vitamin D receptor | P11473 | VDR-SRC2-3 peptide fluorescence polarization, 2 h | Potency, µM, for inactives: max response, negative = inhibition, actives largely listed as inhibitors | 0.93% of 400,000 active; note: potency is the fitted concentration of half-maximal effect
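Measured by FP: displacement of SRC2-3 coactivator peptide from VDR by library compounds, following a two-hour ambient incubation.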
G9a inh: inhibitors of human histone lysine methyltransferase G9a | G9a H3K9 monomethylation, AlphaScreen, 2 h | Q96KQ7 | AID 504332 | 8.8% of 350,000 active | Potency, µM (top dose mostly 102 µM), inactives show at the highest dose activity, negative = inhibition, usual class: inhibitors; note: potency is the fitted concentration of half-maximal effect; nearly all actives have a fitted effect of over 75% in size
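Step 1: enzyme (final 20 nM) with compound, 15 min RT. Step 2: substrate peptide 500 nM and SAM 20 uM, 2 h RT. Step 3: anti-H3K9me1 antibody and AlphaScreen beads, 10 min, then plate read.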
PLK1 PBD inh: blocks phosphopeptide binding to human PLK1 polo-box domain; Plk1 PBD binding of FITC phosphopeptide, fluorescence polarization; Potency, µM, for the others: max response, negative = inhibition, most hits filed as inhibitors; P53350; AID 720504; 2.8% of 360,000 active; note: potency is the fitted concentration of half-maximal effect; series mostly up to about 57 µM; nearly all actives have a fitted effect of over 65% in size
Target sequence (P53350 whole entry, looked up, the tested form may be a part): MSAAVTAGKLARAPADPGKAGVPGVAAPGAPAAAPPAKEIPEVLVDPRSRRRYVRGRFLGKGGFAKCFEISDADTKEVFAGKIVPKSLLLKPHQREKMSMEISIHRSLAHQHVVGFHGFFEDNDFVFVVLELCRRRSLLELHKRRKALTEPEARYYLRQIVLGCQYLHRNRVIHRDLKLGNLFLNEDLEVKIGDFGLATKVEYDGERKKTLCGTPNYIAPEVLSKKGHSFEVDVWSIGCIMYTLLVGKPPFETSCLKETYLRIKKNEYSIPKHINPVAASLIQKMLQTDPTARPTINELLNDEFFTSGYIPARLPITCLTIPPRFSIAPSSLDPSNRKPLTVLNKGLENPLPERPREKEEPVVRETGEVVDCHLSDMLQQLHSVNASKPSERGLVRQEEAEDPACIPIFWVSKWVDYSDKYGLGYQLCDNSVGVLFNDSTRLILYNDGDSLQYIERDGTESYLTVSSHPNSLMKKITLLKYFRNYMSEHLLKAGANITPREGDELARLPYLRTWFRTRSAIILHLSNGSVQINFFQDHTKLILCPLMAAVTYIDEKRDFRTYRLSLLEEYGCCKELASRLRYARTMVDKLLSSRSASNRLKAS
MmCpn inh: inhibitors of Methanococcus maripaludis chaperonin TRiC (MmCpn); purified Mm-Cpn ATPase, ADP Transcreener TR-FRET; Potency, µM (highest dose often 76.9 µM), without a hit: top-dose activity, negative = inhibition, actives largely listed as inhibitors; 0.031% of 330,000 active; note: potency is the fitted concentration of half-maximal effect; nearly all actives have a fitted effect of over 80% in size
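ATP (10 uM final) was added to archaeal chaperonin (25 nM final) after 10 min exposure to test compound at 37°C; after 30 min further incubation, ADP was detected by competitive TR-FRET.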
CCT chaperon mod: changes cytosolic chaperonin activity; purified chaperonin ATPase assay, HTRF ADP detection, 30 min; 0.3% of 360,000 active; activity change, % (test concentration not listed), hits read low; in the data active = activity change below about -30%
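ATPase activity: ADP formed was measured by HTRF Transcreener (665/615 nm ratio) after 30 min at 37 deg C with 10 uM ATP. Compounds screened at one 76 uM concentration against 40 or 20 nM TRiC in Tris pH 7.4/KCl/MgCl2/DTT buffer.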
* hit, by the source's call; [ ] = another dose, or the depositor's remark. An excerpt weighted towards active compounds, which were near 10% of everything screened. Unless noted, calls come from the whole dose curve; as a rule, active = well fitted curve in the direction sought with a large enough effect; inconclusive = small, poorly fitted or top-dose-only effect, or another doubt; inactive = no such curve, though single readings can be large; an effect the other way counts as inactive or inconclusive. Unless noted, % is set by controls: 0 for no effect and ±100 for the full control effect.

`COc1ccc(C(=O)Nc2nnc(SCc3cc(=O)c4cc(C)ccc4[nH]3)s2)cc1OC` gave VDR inhibitor 17% and G9a inh -29%[59 µM].
For O=C(O)CSc1c(-c2ccccc2)c2cc(Cl)ccc2[nH]c1=O the results were Sfp PPTase inh 71µM*, VDR inhibitor -25%, G9a inh -3%[59 µM], PLK1 PBD inh -24%, MmCpn inh -5% and CCT chaperon mod -3.
`COC(=O)NC(c1ccccc1)c1c[nH]c2ccc(OC)cc12` (configuration not stated) gave Sfp PPTase inh 19% and VDR inhibitor 0%.
For Cn1c(=O)c2sccc2n2c(CCC(=O)Nc3ccc(F)cc3)nnc12 the results were VDR inhibitor 3% and G9a inh -32%[59 µM].
`Cc1ccc(-c2c(C(=O)N3CCN(c4cc(Cl)ccc4C)CC3)oc(=O)c3ccccc23)cc1` gave VDR inhibitor -8% and G9a inh -5%[59 µM].
`COC(=O)c1c(NC(=O)CSc2nnc(-c3ccco3)n2C)sc(C)c1C` gave Sfp PPTase inh 4%, VDR inhibitor inconclusive, G9a inh -13%[59 µM], PLK1 PBD inh 30µM*, MmCpn inh -1% and CCT chaperon mod -2.
For CCCCNC(=S)NNc1c(Cl)cc(Cl)cc1Cl the results were Sfp PPTase inh -23%, VDR inhibitor inconclusive, G9a inh 25µM*, PLK1 PBD inh inconclusive, MmCpn inh -4% and CCT chaperon mod -6.
Screening CC1CCC(NC(=O)c2ccc3c(c2)N(Cc2ccccc2)C(=O)c2ccccc2S3(=O)=O)CC1 (configuration not stated) returned VDR inhibitor -8% and G9a inh -38%[59 µM].
For CCOc1ccc(CN2C(=O)c3ccccc3Sc3ccc(C(=O)NCc4ccc(C)cc4)cc32)cc1 the results were VDR inhibitor -13% and G9a inh 2%[59 µM].
`COCCNC(=S)N(CCc1c(C)[nH]c2ccccc12)Cc1ccco1` gave Sfp PPTase inh 17%, VDR inhibitor -16%, G9a inh 50µM*, PLK1 PBD inh 9%, MmCpn inh -1% and CCT chaperon mod 2.
Screening CCCOC(=O)c1cc(-c2ccc(C=O)o2)ccc1Cl returned Sfp PPTase inh -19%, VDR inhibitor -25%, G9a inh inconclusive, PLK1 PBD inh -6%, MmCpn inh 0% and CCT chaperon mod -1.
For Cc1ccccc1-c1nc(CS(=O)CC(=O)NC2CCCC2)c(C)o1 (configuration not stated) the results were Sfp PPTase inh 8%, VDR inhibitor -6%, G9a inh 79µM*, PLK1 PBD inh -25%, MmCpn inh -1% and CCT chaperon mod -1.
`Cc1cccc2c1-c1sc(C(=O)NCc3ccc(Cl)cc3)cc1CO2` gave VDR inhibitor -15% and G9a inh 10%[59 µM].
For N[C@@H](Cc1cc(CP(=O)(O)O)cc(-c2ccccc2Cl)c1)C(=O)O the results were Sfp PPTase inh 8.9µM* and VDR inhibitor -19%.
O=C(c1ccco1)N1CCN(Cc2cccc([N+](=O)[O-])c2)CC1 was read as Sfp PPTase inh -11%, VDR inhibitor -1%, G9a inh 3.2µM*, PLK1 PBD inh 6%, MmCpn inh -1% and CCT chaperon mod 0.
CC1(C)CC(=O)c2cnc(NC(=O)CSc3nc4ccccc4o3)nc2C1 was read as Sfp PPTase inh 71µM*, VDR inhibitor 13%, G9a inh 11%[59 µM], PLK1 PBD inh -8%, MmCpn inh -1% and CCT chaperon mod 1.
Screening Fc1ccccc1-c1nc(-c2ccccc2)oc1NC1CCCCC1 returned Sfp PPTase inh -15% and VDR inhibitor -9%.
